According to PubChem BioAssay (Tox21):
Results filed as inconclusive are left out. A call without a number means that no potency is given here. Unmarked numbers belong to inactive results. The source made the active and inactive calls. Unless noted, calls come from the whole dose curve; as a rule, active = well fitted curve in the direction sought with a large enough effect in the repeat runs; inconclusive = weak or mixed curves; inactive = no such curve, though single readings can be large; an effect the other way counts as inactive or inconclusive.

Legend:
[1] = qHTS assay to identify aromatase inhibitors - cell viability counter screen (AID 743084);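 note: cells stimulated with testosterone during compound exposure; nearly all actives have a fitted effect of over 55% in size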; note: potency is the fitted concentration of half-maximal effect
[2] = qHTS assay to identify small molecule that activate the aryl hydrocarbon receptor (AhR) signaling pathway - cell viability counter screen (AID 743086);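 note: HepG2 liver cells carrying the AhR DRE luciferase reporter; series mostly up to about 70 µM; nearly all actives have a fitted effect of over 45% in size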
Procedure, shortened: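 Cytotoxicity counter screen: CellTiter-Fluor signal (30 min, 37 C) in 4000 HepG2 cells/well carrying the DRE-luciferase reporter, following 24 h compound exposure at 37 C.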

[3] = target: Peroxisome proliferator-activated receptor gamma (Homo sapiens) (UniProt P37231); experiment: qHTS assay to identify small molecule agonists of the peroxisome proliferator-activated receptor gamma (PPARg) signaling pathway (AID 743094; active = well fitted activation curve with a large enough effect in the signal ratio in the repeat runs, not every such curve was filed as active; the % refers to the signal ratio)
Procedure, shortened: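 Cells from the PPARg UAS-bla HEK293H line are plated and incubated 5 h at 37C. Compounds in DMSO are pinned in and left 17 h at 37C. LiveBLAzer B/G substrate is then added for 1 h at room temperature before fluorescence is measured.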

[4] = target: Peroxisome proliferator-activated receptor gamma (Homo sapiens) (UniProt P37231); experiment: qHTS assay to identify small molecule antagonists of the peroxisome proliferator-activated receptor gamma (PPARg) signaling pathway (AID 743191; calls by dose curve; note: series mostly up to about 63 µM; nearly all actives have a fitted effect of over 30% in size)
Procedure, shortened: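 Beta-lactamase reporter under UAS control in HEK293H PPARg-bla cells; compound treatment 17 h at 37C. Read-out: fluorescence intensity after 1 h room-temperature incubation with LiveBLAzer B/G FRET substrate.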

[5] = qHTS assay to identify small molecule antagonists of the peroxisome proliferator-activated receptor gamma (PPARg) signaling pathway - cell viability counter screen (AID 743194); note: nearly all actives have a fitted effect of over 55% in size
Procedure, shortened: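 Viability was measured as CellTiter-Glo luminescence in GeneBLAzer PPARg UAS-bla HEK293H cells. These cells had been exposed 17 h at 37 C to compounds together with rosiglitazone at 50 nM final, with the beta-lactamase readout taken in the same wells.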

[6] = qHTS assay for small molecule agonists of the antioxidant response element (ARE) signaling pathway (AID 743202; active = well fitted activation curve with a large enough effect in the signal ratio in the repeat runs, not every such curve was filed as active; the % refers to the signal ratio)
Procedure, shortened: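 After 16 hours of compound treatment at 37 C, HepG2 cells with a stably integrated ARE-driven beta-lactamase reporter were loaded 2 hours at room temperature with LiveBLAzer B/G FRET substrate and fluorescence intensity measured.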

[7] = qHTS assay for small molecule activators of the heat shock response signaling pathway - cell viability counter screen (AID 743209); note: nearly all actives have a fitted effect of over 50% in size
Procedure, shortened: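 Cytotoxicity counter screen run in parallel with the HSE beta-lactamase reporter, using the same wells. HeLa HSE-bla cells received compound for 5 h at 37 C; ATP-based CellTiter-Glo luminescence was measured after 30 min at room temperature.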

[8] = qHTS assay for small molecule activators of the heat shock response signaling pathway (AID 743210; active = well fitted activation curve with a large enough effect in the signal ratio in the repeat runs, with a control signal flat, not every such curve was filed as active; the % refers to the signal ratio; note: series mostly up to about 63 µM)
Procedure, shortened: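 Compound exposure lasted 5 h at 37 C in HeLa cells carrying a heat-shock-element-driven beta-lactamase reporter. Read-out: fluorescence intensity after 2.5 h room-temperature loading with LiveBLAzer B/G FRET substrate.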

[9] = qHTS assay to identify small molecule agonists of the peroxisome proliferator-activated receptor delta (PPARd) signaling pathway - cell viability counter screen (AID 743211); note: nearly all actives have a fitted effect of over 55% in size; note: potency is the fitted concentration of half-maximal effect
Procedure, shortened: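 Multiplexed format: after the 2 h room-temperature LiveBLAzer B/G FRET step, CellTiter-Glo was added to the same wells. Luminescence after 30 min gave cell viability; compound exposure was 17 h at 37C.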

[10] = target: Peroxisome proliferator-activated receptor delta (Homo sapiens) (UniProt Q03181); experiment: qHTS assay to identify small molecule agonists of the peroxisome proliferator-activated receptor delta (PPARd) signaling pathway (AID 743212; calls by dose curve)
Procedure, shortened: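 Beta-lactamase reporter readout: a ratiometric FRET signal from the LiveBLAzer substrate after 2 h at room temperature. Compound exposure at 37 °C in PPARδ-bla HEK293H cells driven by an upstream activator sequence.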

[11] = qHTS assay to identify small molecule antagonists of the peroxisome proliferator-activated receptor delta (PPARd) signaling pathway - cell viability counter screen (AID 743213); note: nearly all actives have a fitted effect of over 50% in size
Procedure, shortened: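 PPARd-bla HEK293H cells were treated with compounds plus agonist L165041 (300 nM final) for 17 h at 37 C. Viability was then read in the same wells by CellTiter-Glo luminescence after 30 min at room temperature.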

[12] = target: Peroxisome proliferator-activated receptor delta (Homo sapiens) (UniProt Q03181); experiment: qHTS assay to identify small molecule antagonists of the peroxisome proliferator-activated receptor delta (PPARd) signaling pathway (AID 743215; active = well fitted inhibition curve with a large enough effect in the signal ratio in the repeat runs, not every such curve was filed as active; the % refers to the signal ratio;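 note: cells stimulated with agonist L165041 at 300 nM final during compound exposure; series mostly up to about 62 µM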)
Procedure, shortened: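 Cells: HEK293H with a UAS-driven beta-lactamase reporter responsive to PPARd. Compounds were co-added with L165041 (300 nM, final) and incubated 17 h at 37 C before a 2 h room-temperature FRET substrate step and fluorescence reading.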

[13] = qHTS assay to identify small molecule antagonists of the farnesoid-X-receptor (FXR) signaling pathway - cell viability counter screen (AID 743221; active = well fitted cell-killing curve with a large enough effect in the repeat runs, not every such curve was filed as active; note: nearly all actives have a fitted effect of over 50% in size)
Procedure, shortened: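 CellTiter-Glo, 30 min RT, luminescence; same wells as the LiveBLAzer FRET read. Cells: FXR-UAS-bla HEK 293T. Treatment: compound with chenodeoxycholic acid 50 uM final, 16 h at 37 C.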

[14] = target: Vitamin D3 receptor (Homo sapiens) (UniProt P11473); experiment: qHTS assay to identify small molecule agonists of the vitamin D receptor (VDR) signaling pathway (AID 743222; calls by dose curve)
Procedure, shortened: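 Cells carrying a VDR-driven beta-lactamase reporter are seeded at 2,000 per well and rested 4 h. Compounds in DMSO are added for 16 h at 37C, and FRET substrate fluorescence is measured after 2 h at room temperature.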

[15] = target: Vitamin D3 receptor (Homo sapiens) (UniProt P11473); experiment: qHTS assay to identify small molecule antagonists of the vitamin D receptor (VDR) signaling pathway (AID 743223; active = well fitted inhibition curve with a large enough effect in the signal ratio in the repeat runs, not every such curve was filed as active; the % refers to the signal ratio)
Procedure, shortened: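 After VDR-bla cells are plated and left 4 h at 37C, DMSO-dissolved compounds and 3 nM (final) calcitriol agonist are added. Incubation continues 16 h at 37C; FRET beta-lactamase substrate then develops 2 h at room temperature.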

[16] = target: Aryl hydrocarbon receptor (Homo sapiens) (UniProt P35869); experiment: qHTS assay to identify small molecule that activate the aryl hydrocarbon receptor (AhR) signaling pathway (AID 743085); note: nearly all actives have a fitted effect of over 15% in size; note: potency is the fitted concentration of half-maximal effect;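 for activation: HG2L7.5c1 human HepG2 liver cells with stably integrated DRE-driven firefly reporter; series mostly up to about 70 µM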
Procedure, shortened: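 Reporter assay in engineered HepG2 line HG2L7.5c1, whose plasmid carries twenty dioxin responsive elements upstream of firefly luciferase. Treatment lasted 24 h at 37C; ONE-Glo luminescence gauged induction.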

[17] = target: Bile acid receptor (Homo sapiens) (UniProt Q96RI1); experiment: qHTS assay to identify small molecule antagonists of the farnesoid-X-receptor (FXR) signaling pathway (AID 743217; active = well fitted inhibition curve with a large enough effect in the signal ratio in the repeat runs, not every such curve was filed as active; the % refers to the signal ratio)
Procedure, shortened: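 Cells carrying a UAS-driven beta-lactamase reporter (GeneBLAzer FXR-UAS-bla HEK 293T) were plated and rested 5 h at 37 °C. Compounds in DMSO were added alongside chenodeoxycholic acid agonist at 50 uM final and left 16 h at 37 °C before FRET substrate readout.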

[18] = qHTS assay to identify small molecule agonists of the farnesoid-X-receptor (FXR) signaling pathway - cell viability counter screen (AID 743218); note: nearly all actives have a fitted effect of over 45% in size; note: potency is the fitted concentration of half-maximal effect
Procedure, shortened: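 Cells were seeded, left 5 h at 37 C and 5% CO2, then dosed with compound in DMSO for 16 h. After the beta-lactamase FRET read, CellTiter-Glo was added and luminescence measured 30 min later.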

[19] = target: Bile acid receptor (Homo sapiens) (UniProt Q96RI1); experiment: qHTS assay to identify small molecule agonists of the farnesoid-X-receptor (FXR) signaling pathway (AID 743220; active = well fitted activation curve with a large enough effect in the signal ratio in the repeat runs, not every such curve was filed as active; the % refers to the signal ratio)
Procedure, shortened: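 FXR-UAS-bla HEK 293T cells carrying a UAS-driven beta-lactamase reporter were plated for 5 h at 37C/5% CO2, then exposed to DMSO-dissolved Tox21 10K compounds for 16 h at 37C. A LiveBLAzer B/G FRET substrate was loaded for 2 h at room temperature before fluorescence reading.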

[20] = qHTS assay for small molecule agonists of the antioxidant response element (ARE) signaling pathway - cell viability counter screen (AID 743203; calls by dose curve; note: nearly all actives have a fitted effect of over 55% in size; note: potency is the fitted concentration of half-maximal effect)
Procedure, shortened: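 Cytotoxicity was tested in parallel with the ARE reporter screen. ARE-bla HepG2 cells were exposed to compounds for 16 hrs, and viability was taken from CellTiter-Glo luminescence.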

Bile acid receptor (Homo sapiens), sequence (Q96RI1 whole entry, looked up): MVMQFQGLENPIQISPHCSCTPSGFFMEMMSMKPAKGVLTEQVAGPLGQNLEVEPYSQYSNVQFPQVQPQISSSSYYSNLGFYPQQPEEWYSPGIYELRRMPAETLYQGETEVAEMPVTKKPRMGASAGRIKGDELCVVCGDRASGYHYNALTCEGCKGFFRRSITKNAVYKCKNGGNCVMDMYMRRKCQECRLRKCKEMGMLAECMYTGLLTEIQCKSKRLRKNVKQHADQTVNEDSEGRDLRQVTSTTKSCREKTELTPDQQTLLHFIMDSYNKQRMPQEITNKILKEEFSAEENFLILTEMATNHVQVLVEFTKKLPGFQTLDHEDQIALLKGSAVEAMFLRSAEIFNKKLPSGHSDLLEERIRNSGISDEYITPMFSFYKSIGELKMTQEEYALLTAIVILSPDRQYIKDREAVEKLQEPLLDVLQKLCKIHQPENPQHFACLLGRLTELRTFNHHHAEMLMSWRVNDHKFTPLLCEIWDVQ
Aryl hydrocarbon receptor (Homo sapiens), sequence (P35869 whole entry, looked up): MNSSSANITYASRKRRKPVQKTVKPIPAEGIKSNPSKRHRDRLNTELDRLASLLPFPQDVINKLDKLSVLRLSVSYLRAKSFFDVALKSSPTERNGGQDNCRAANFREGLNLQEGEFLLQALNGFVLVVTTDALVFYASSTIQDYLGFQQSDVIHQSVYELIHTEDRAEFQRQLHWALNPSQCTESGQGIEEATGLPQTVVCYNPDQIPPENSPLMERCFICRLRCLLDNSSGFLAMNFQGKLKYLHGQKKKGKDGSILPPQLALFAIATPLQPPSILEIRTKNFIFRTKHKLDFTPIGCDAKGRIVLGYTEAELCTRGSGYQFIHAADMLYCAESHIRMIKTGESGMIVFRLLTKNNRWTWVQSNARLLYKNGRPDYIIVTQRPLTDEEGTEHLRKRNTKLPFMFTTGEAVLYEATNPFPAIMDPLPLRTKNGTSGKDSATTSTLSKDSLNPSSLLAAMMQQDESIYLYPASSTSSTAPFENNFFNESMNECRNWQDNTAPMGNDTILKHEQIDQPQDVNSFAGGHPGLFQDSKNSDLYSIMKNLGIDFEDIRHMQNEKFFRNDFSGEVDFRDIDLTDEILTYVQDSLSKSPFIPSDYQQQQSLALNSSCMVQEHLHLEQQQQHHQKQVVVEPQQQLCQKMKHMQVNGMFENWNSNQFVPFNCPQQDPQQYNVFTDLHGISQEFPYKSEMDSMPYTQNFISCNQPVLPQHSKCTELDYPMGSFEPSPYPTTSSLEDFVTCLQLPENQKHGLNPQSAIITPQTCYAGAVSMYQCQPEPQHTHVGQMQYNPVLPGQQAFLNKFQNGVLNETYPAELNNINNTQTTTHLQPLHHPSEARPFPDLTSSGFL
Peroxisome proliferator-activated receptor gamma (Homo sapiens), sequence (P37231 whole entry, looked up): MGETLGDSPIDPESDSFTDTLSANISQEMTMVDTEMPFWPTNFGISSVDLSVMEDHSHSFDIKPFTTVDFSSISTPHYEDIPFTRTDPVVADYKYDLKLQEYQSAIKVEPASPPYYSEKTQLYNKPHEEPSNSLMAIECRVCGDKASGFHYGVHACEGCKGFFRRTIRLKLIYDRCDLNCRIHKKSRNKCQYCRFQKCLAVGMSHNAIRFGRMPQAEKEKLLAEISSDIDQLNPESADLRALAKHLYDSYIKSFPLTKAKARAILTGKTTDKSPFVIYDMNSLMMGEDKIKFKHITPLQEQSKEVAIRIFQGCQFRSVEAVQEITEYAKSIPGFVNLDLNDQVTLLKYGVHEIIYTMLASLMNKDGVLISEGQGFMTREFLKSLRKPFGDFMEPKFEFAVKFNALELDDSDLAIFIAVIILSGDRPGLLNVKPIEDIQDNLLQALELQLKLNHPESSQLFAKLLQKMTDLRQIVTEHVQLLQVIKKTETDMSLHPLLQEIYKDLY
Vitamin D3 receptor (Homo sapiens), sequence (P11473 whole entry, looked up): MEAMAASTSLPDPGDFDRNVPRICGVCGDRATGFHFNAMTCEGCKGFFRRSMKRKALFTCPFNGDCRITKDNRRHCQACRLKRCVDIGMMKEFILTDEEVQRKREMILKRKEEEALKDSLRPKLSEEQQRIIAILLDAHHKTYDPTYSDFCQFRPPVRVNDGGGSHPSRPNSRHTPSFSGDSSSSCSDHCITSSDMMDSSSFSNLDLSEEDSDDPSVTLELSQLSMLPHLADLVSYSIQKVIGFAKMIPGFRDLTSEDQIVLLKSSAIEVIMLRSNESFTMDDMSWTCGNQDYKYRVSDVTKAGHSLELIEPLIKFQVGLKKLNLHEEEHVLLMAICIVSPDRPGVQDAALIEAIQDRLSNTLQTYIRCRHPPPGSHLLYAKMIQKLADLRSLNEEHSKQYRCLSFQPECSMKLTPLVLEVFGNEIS
Peroxisome proliferator-activated receptor delta (Homo sapiens), sequence (Q03181 whole entry, looked up): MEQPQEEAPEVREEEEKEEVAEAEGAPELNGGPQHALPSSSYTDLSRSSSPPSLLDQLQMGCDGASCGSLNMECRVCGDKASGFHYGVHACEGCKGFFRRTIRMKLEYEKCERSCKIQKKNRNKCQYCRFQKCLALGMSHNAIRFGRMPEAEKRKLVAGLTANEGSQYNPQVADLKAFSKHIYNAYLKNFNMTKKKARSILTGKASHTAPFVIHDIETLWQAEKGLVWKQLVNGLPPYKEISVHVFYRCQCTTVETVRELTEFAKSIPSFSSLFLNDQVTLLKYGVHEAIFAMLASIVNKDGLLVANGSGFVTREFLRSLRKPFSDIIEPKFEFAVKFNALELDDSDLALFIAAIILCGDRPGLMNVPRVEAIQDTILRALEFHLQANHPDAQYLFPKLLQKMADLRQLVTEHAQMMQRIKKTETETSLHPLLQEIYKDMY

Structure (SMILES) | Potency [1] | outcome [2] | Potency [3] | Potency [4] | Potency [5] | Potency [6] | outcome [7] | Potency [8] | Potency [9] | outcome [10] | Potency [11] | outcome [12] | outcome [13] | outcome [14] | outcome [15] | Potency [16] | outcome [17] | Potency [18] | outcome [19] | Potency [20]
CC(C)Nc1nc(N)nc(Cl)n1 | inactive | inactive | inactive | inactive | inactive | inactive | inactive | inactive | inactive | inactive | inactive | inactive | inactive | inactive | inactive |  |  |  |  | 
O=[N+]([O-])c1nccn1CO[C@@H](CO)[C@H](O)CO | inactive |  | inactive | inactive | inactive | inactive | inactive | inactive |  | inactive | inactive | inactive | inactive |  |  | inactive | inactive | inactive | inactive | 
CN(C)C(=O)NC1(c2ccccc2)CCN(CCC[C@]2(c3ccc(Cl)c(Cl)c3)CCCN(C(=O)c3ccccc3)C2)CC1 | 6.51 µM (active) |  |  |  | inactive |  | inactive | inactive | 9.28 µM (active) |  |  | inactive | inactive | inactive |  | inactive |  | 11.7 µM (active) |  | 14.6 µM (active)
CN(CCCN1c2ccccc2CCc2ccccc21)CC(=O)c1ccc(Cl)cc1 | inactive |  |  | inactive | inactive |  |  |  |  | inactive | inactive | inactive | inactive | inactive | inactive | 29.8 µM (active) | inactive |  | inactive | inactive
Cc1c(N)cccc1N | inactive | inactive |  |  | inactive |  | inactive | inactive | inactive | inactive | inactive | inactive | inactive | inactive | inactive |  |  | inactive |  | inactive
CN1CCN(c2c(F)cc3c(=O)c(C(=O)O)cn4c3c2SCC4)CC1 | inactive | inactive | inactive |  | inactive | inactive | inactive | inactive | inactive |  | inactive | inactive | inactive | inactive | inactive |  | inactive | inactive | inactive | 
CCCCNc1ccc(C(=O)OCCN(CC)CC)cc1 | inactive | inactive | inactive | inactive | inactive |  | inactive | inactive | inactive | inactive |  | inactive | inactive | inactive |  |  |  | inactive |  | inactive
CC1CN(c2ccccc2)NC1=O (stereo unspecified) | inactive | inactive |  | inactive |  |  | inactive | inactive |  | inactive | inactive | inactive | inactive | inactive |  |  | inactive |  | inactive | inactive
CN1CCC[C@@H]1Cc1c[nH]c2ccc(CCS(=O)(=O)c3ccccc3)cc12 | inactive |  |  |  | inactive | inactive | inactive | inactive | inactive | inactive | inactive | inactive | inactive | inactive | inactive | inactive |  | inactive |  | inactive
